# Inconclusive results are not listed. A call without a number means that no potency is given here. Activity calls are given as the source filed them. Calls come from the whole dose curve; as a rule, active = well fitted curve in the direction sought with a large enough effect; inconclusive = small, poorly fitted or top-dose-only effect, or another doubt; inactive = no such curve, though single readings can be large; an effect the other way counts as inactive or inconclusive.
# Assays:
# [1] = molecular target: Rap guanine nucleotide exchange factor 3 (Homo sapiens) (UniProt O95398); experiment: Confirmatory qHTS for antagonist of cAMP-regulated guanine nucleotide exchange factor 3 (EPAC1) (AID 1645880); note: nearly all actives have a fitted effect of over 55% in size; note: potency is the fitted concentration of half-maximal effect
# Procedure, shortened: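 Nucleotide exchange uses 100 nM EPAC1, 250 nM RAP1B-BODIPY-GDP and 50 uM GDP, with compounds in a concentration-titration series. After 5 min at room temperature, fluorescence (480 nm ex/540 nm em) is read every 5 min for 30 min. Data are normalized to control ATA and DMSO.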
# [2] = molecular target: Rap guanine nucleotide exchange factor 3 (Homo sapiens) (UniProt O95398); experiment: Confirmatory qHTS for agonist of cAMP-regulated guanine nucleotide exchange factor 3 (EPAC1) (AID 1645881); note: nearly all actives have a fitted effect of over 75% in size; note: potency is the fitted concentration of half-maximal effect;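 for activation: EPAC1 catalysed release of BODIPY-GDP from Rap1B seen as fluorescence loss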
# [3] = molecular target: Rap guanine nucleotide exchange factor 4 (Homo sapiens) (UniProt Q8WZA2); experiment: Confirmatory qHTS for agonist of cAMP-regulated guanine nucleotide exchange factor 4 (EPAC2) (AID 1645884);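 note: nucleotide exchange releases bodipy-GDP from Rap1 and this lowers its fluorescence; nearly all actives have a fitted effect of over 65% in size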
# [4] = molecular target: Rap guanine nucleotide exchange factor 4 (Homo sapiens) (UniProt Q8WZA2); experiment: Confirmatory qHTS for antagonist of cAMP-regulated guanine nucleotide exchange factor 4 (EPAC2) (AID 1645885); note: nearly all actives have a fitted effect of over 25% in size; note: potency is the fitted concentration of half-maximal effect
# [5] = molecular target: Rap guanine nucleotide exchange factor 3 (Homo sapiens) (UniProt O95398); experiment: Counterscreen qHTS for antagonist of cAMP-regulated guanine nucleotide exchange factor 3 (EPAC1) (AID 1645888);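 note: fluorescence loss as bound BODIPY-GDP is released from Rap1B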
# Procedure, shortened: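 Rap1B-BODIPY-GDP 250 nM + GDP 50 uM; cpds 7-pt, final 9.74 nM–152 uM (activator mode) or from 7.32 nM upwards (inhibitor mode); RT; FI 480/540 nm at 5 and 30 min, then ± cAMP, reread.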
# Sequence of Rap guanine nucleotide exchange factor 3 (Homo sapiens) (O95398 whole entry, looked up): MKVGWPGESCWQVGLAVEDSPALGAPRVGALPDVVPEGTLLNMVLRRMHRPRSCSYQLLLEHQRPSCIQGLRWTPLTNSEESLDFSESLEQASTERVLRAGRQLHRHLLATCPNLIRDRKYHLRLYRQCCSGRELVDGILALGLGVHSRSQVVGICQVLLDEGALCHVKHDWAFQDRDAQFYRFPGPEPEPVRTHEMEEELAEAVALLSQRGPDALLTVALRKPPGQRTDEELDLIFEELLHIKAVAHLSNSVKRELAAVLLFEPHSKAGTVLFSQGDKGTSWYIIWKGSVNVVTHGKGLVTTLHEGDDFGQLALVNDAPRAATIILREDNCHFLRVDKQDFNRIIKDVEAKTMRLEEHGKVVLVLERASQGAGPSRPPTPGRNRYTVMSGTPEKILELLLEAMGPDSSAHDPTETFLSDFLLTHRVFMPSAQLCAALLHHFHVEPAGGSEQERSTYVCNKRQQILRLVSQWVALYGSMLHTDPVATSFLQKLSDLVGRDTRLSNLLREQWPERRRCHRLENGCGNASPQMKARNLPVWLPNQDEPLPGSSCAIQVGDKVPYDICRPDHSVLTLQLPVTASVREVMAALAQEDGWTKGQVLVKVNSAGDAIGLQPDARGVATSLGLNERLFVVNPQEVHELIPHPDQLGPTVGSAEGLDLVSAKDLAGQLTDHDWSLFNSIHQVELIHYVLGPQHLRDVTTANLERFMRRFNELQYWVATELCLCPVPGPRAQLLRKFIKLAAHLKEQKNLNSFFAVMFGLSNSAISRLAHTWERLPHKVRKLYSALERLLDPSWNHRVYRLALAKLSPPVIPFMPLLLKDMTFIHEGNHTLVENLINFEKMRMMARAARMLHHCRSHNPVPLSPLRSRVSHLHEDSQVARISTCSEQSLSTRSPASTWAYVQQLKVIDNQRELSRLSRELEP
# Sequence of Rap guanine nucleotide exchange factor 4 (Homo sapiens) (Q8WZA2 whole entry, looked up): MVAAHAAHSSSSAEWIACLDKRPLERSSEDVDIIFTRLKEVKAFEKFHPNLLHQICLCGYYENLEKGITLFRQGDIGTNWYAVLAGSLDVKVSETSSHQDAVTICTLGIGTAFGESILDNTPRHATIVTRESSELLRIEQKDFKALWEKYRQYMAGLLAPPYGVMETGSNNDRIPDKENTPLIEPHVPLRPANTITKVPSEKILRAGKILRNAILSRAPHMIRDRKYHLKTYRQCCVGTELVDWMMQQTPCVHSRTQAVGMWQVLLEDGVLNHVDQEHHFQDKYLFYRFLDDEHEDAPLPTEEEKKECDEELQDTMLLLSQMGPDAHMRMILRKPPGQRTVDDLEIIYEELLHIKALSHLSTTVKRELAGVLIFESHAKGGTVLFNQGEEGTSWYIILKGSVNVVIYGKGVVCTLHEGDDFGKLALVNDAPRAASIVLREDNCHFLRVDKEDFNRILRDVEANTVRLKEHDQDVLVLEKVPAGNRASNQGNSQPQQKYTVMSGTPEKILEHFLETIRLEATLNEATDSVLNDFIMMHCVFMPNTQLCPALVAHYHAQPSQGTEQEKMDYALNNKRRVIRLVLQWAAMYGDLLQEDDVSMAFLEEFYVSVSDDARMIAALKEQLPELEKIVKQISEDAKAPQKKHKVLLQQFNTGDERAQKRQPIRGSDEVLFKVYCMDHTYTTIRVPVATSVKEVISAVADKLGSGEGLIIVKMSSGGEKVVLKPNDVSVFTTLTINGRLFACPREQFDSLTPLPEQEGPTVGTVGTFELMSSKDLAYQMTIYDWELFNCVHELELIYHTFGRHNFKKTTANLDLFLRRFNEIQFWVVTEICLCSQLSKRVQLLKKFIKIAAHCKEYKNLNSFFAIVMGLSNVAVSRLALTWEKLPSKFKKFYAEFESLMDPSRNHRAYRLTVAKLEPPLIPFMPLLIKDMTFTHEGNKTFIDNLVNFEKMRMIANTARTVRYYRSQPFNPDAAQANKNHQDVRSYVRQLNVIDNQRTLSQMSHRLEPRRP
Structure (SMILES),Potency [1],Potency [2],Potency [3],Potency [4],Potency [5],activation [3],"activity change, negative = inhibition [5]",outcome [4]
Cc1ccnc(NS(=O)(=O)c2ccc(NC(=O)Cc3c(F)cccc3Cl)cc2)n1,inactive,inactive,inactive,inactive,inactive,–,–,–
CC(C)C[C@H](NC(=O)[C@H](Cc1ccccc1)n1c(=O)[nH]c2ccccc2c1=O)C(=O)N1CCC(C(=O)O)CC1,inactive,inactive,inactive,inactive,inactive,–,–,–
CC1(C(=O)NS(=O)(=O)c2cccc(F)c2)CCN1C(=O)C1(c2ccc(Cl)cc2)CCC1 (stereo not given),19 µM (active),inactive,inactive,inactive,inactive,–,–,–
Cc1ccc(N(Cc2cccs2)C(=O)c2ccccc2Cl)cc1,inactive,inactive,inactive,inactive,inactive,–,–,–
Cc1ccc(NC(=O)C2CCN(S(=O)(=O)c3ccc4c(c3)OCCCO4)CC2)nc1,inactive,inactive,–,inactive,–,"6.5% [at 17.1 µM, percent relative to cAMP agonist control] (inactive)",13.4% [at 30.8 µM] (inactive),–
Cc1cccc(C(=O)Nc2cccc(C(=O)OCc3cc(=O)n4c5c(sc4n3)CCCC5)c2)c1,inactive,inactive,inactive,inactive,inactive,–,–,–
COC(=O)c1c(NC(=O)c2c(OC)cccc2OC)sc2c1CCCC2,inactive,inactive,inactive,inactive,inactive,–,–,–
CN1CCN(C2=C(Cl)C(=O)c3ccccc3C2=O)CC1,25.1 µM (active),inactive,–,inactive,–,"11% [at 17.1 µM, percent relative to cAMP agonist control] (inactive)",17.9% [at 30.8 µM] (inactive),–
CCc1cccc2c(C(=O)COC(=O)c3nccnc3N)c[nH]c12,inactive,inactive,inactive,inactive,inactive,–,–,–
Cc1cccc(Cc2cnc(N3C(=N)SC(c4ccccc4)C3=O)s2)c1 (stereo not given),inactive,inactive,inactive,inactive,inactive,–,–,–
CCCCn1c(CN2CCOCC2)nc2c1c(=O)n(C)c(=O)n2C,inactive,inactive,inactive,inactive,inactive,–,–,–
Cc1ccc2c(c1)c1c3n2CCN(C(=O)C2CC2)C3CCC1 (stereo not given),inactive,inactive,inactive,75.7 µM (active),inactive,–,–,–
Cc1c(NC(=O)/C=C/c2cn(-c3ccccc3)nc2-c2ccccc2)c(=O)n(-c2ccccc2)n1C,inactive,inactive,–,inactive,–,"0% [at 17.1 µM, percent relative to cAMP agonist control] (inactive)",-4.59% [at 30.8 µM] (inactive),–
Cc1ccc(S(=O)(=O)/N=C2\SC(CC(=O)Nc3ccc(F)cc3)C(=O)N2c2ccccc2)cc1 (stereo not given),inactive,inactive,–,inactive,–,"3.37% [at 17.1 µM, percent relative to cAMP agonist control] (inactive)",-39.2% [at 30.8 µM] (inactive),–
O=C1/C(=C/C=C/c2ccco2)SC(=S)N1NS(=O)(=O)c1ccccc1,5.62 µM (active),inactive,–,inactive,–,"11.3% [at 17.1 µM, percent relative to cAMP agonist control] (inactive)",17.5% [at 30.8 µM] (inactive),–
CCOc1c(S(=O)(=O)N2CCCC2)ccc(Cl)c1Cl,inactive,inactive,inactive,inactive,inactive,–,–,–
COc1ccc(-c2oc3c4c2C(=O)OCCOC4CCC3)cc1 (stereo not given),inactive,inactive,inactive,inactive,inactive,–,–,–
COc1ccc(NC(=O)c2ccc3c(SCC(=O)O)c4c(nc3c2)CCCC4)c(OC)c1,75.7 µM (active),inactive,inactive,inactive,inactive,–,–,–
O=C(O)CN1C(=O)/C(=C\c2cccc(OCc3ccc(Cl)cc3)c2)SC1=S,75.7 µM (active),inactive,inactive,inactive,inactive,–,–,–
COc1ccc(-c2nc3n(c(=O)c2C#N)CCS3)cc1,inactive,inactive,–,inactive,–,"4.85% [at 17.1 µM, percent relative to cAMP agonist control] (inactive)",-1.96% [at 30.8 µM] (inactive),–
COc1ccc(Cl)cc1N1C(=O)C2CCCN2C1c1ccccc1F (stereo not given),inactive,inactive,inactive,inactive,inactive,–,–,–
COc1ccc(OCC(=O)NCCC2=CCCCC2)c([N+](=O)[O-])c1,inactive,inactive,–,inactive,–,"7.73% [at 17.1 µM, percent relative to cAMP agonist control] (inactive)",-6.06% [at 30.8 µM] (inactive),–

Structure (SMILES),Potency [1],Potency [2],Potency [3],Potency [4],Potency [5],activation [3],"activity change, negative = inhibition [5]",outcome [4]
COc1ccc(C2NC(=O)N(C)C3=C2C(=O)N(c2cccc(Cl)c2)C3)cc1 (stereo not given),inactive,inactive,inactive,inactive,inactive,–,–,–
O=C(Cn1cc(SCc2ccc(Cl)cc2)c2ccccc21)N1CCCC1,inactive,inactive,inactive,inactive,inactive,–,–,–
CCOC(=O)/C(=C\c1ccc(N2CCC(c3ccccc3)=N2)cc1)C(C)=O,inactive,79.4 µM (active),–,inactive,–,"15.2% [at 17.1 µM, percent relative to cAMP agonist control] (inactive)",28% [at 30.8 µM] (inactive),–
Cc1c(Br)c(=O)oc2c(Br)c(O)c(O)cc12,3.16 µM (active),inactive,–,inactive,–,"9.71% [at 17.1 µM, percent relative to cAMP agonist control] (inactive)",21.7% [at 30.8 µM] (inactive),–
CCOC(=O)c1[nH]c(C)c(C(=O)NC(C)(C)C)c1C,inactive,inactive,inactive,inactive,inactive,–,–,–
O=C1C(Cl)=C(N2CCC(C(=O)O)CC2)C(=O)c2ccccc21,inactive,inactive,inactive,inactive,inactive,–,–,–
Cc1cc(C)c(OCC(=O)Nc2ccccc2N2CCCCC2)c(C)c1,inactive,inactive,inactive,inactive,inactive,–,–,–
Cc1nnc(SCc2cccc3ccccc23)s1,inactive,inactive,inactive,inactive,inactive,–,–,–
COCCNC(=O)CSc1nc2cc3c(cc2c(=O)n1CCCCCC(=O)NCc1ccc(OC)cc1)OCO3,inactive,inactive,inactive,inactive,inactive,–,–,–
Cc1ccc(CNC(=O)COc2ccccc2-c2ccccc2)cc1,inactive,inactive,–,inactive,–,"2.73% [at 17.1 µM, percent relative to cAMP agonist control] (inactive)",0.587% [at 30.8 µM] (inactive),–
COc1ccc(N2CCN(C(=O)COC(=O)c3ccc(C)o3)CC2)cc1,inactive,inactive,–,inactive,–,"5.39% [at 17.1 µM, percent relative to cAMP agonist control] (inactive)",-20% [at 30.8 µM] (inactive),–
CC1CN(C(=O)CCC(=O)NCc2ccccc2)c2ccccc2S1 (stereo not given),inactive,inactive,inactive,inactive,inactive,–,–,–
COC(=O)c1ccccc1NC(=O)CN1C(=O)COc2ccccc21,inactive,inactive,inactive,–,inactive,–,–,inactive [at 12.7 µM]
CC1CN(C(=O)N2CCOCC2)CCN1C(=O)N1CCOCC1 (stereo not given),inactive,inactive,inactive,inactive,inactive,–,–,–
N#CCC(=O)Nc1sc2c(c1C(N)=O)CCCC2,inactive,inactive,–,inactive,–,"10.1% [at 17.1 µM, percent relative to cAMP agonist control] (inactive)",-6.4% [at 30.8 µM] (inactive),–
CCc1ccc(S(=O)(=O)/N=C2\C=C(NS(=O)(=O)c3ccccc3)C(=O)c3ccccc32)cc1,19 µM (active),inactive,inactive,inactive,inactive,–,–,–
CCN(CC(=O)Nc1ccc(NC(C)=O)cc1)CC(=O)Nc1ccc(F)c(Cl)c1,inactive,inactive,–,inactive,–,"5.14% [at 17.1 µM, percent relative to cAMP agonist control] (inactive)",3.51% [at 30.8 µM] (inactive),–
CCc1ccc(NC(=O)CSc2nnc(Cc3cccn3C)n2-c2ccc(OC)cc2)cc1,inactive,inactive,–,inactive,–,"15.3% [at 17.1 µM, percent relative to cAMP agonist control] (inactive)",-10.1% [at 30.8 µM] (inactive),–
COc1cc(/C=C2\SC(=S)N(NS(=O)(=O)c3ccccc3)C2=O)cc(OC)c1OC,15.1 µM (active),inactive,inactive,inactive,inactive,–,–,–
COc1ccc(OC)c(Nc2ncc3c(n2)CCN(Cc2cc(OC)c(OC)c(OC)c2)C3)c1,inactive,inactive,inactive,inactive,inactive,–,–,–
Cc1ccc(CN2C(=O)CSC2c2ccccc2F)cc1 (stereo not given),inactive,inactive,inactive,33.8 µM (active),inactive,–,–,–
O=C(/C=C/c1ccco1)c1cccc([N+](=O)[O-])c1,42.6 µM (active),inactive,inactive,inactive,inactive,–,–,–

# — PubChem BioAssay (NCATS)
